The whole screen tested about 53,000 sequences, of which about 3,700 (7%) were called active. The full list was thinned out, with actives kept by preference. Unmarked numbers belong to inactive results.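 Rule for the calls: active = gene knockdowns whose robust z-score for IL-1 alpha signal is at least 2 or at most -2, so actives lie on both sides; inactive = the rest.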
Assay: Components of the Cytosolic LPS Sensing Pathway: Gene Identification via Genome-wide siRNA Screen;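 note: robust z of the log signal after scaling to non-targeting control siRNA wells of the plate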
Conditions: RAW264.7 macrophages, IL-1a HTRF, actives lie on both sides, screened at 100 nM (by protocol), cells primed 5 h with Pam3CSK4 first
In short: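 Cells (RAW264.7, 1×10^4 per well) were transfected with siRNA at 100 nM and cultured 48h at 37 degrees C. Pam3CSK4 was added for 5 hours; LipidA transfection followed for 24 hour. IL-1a was then measured by HTRF.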

Sequence	z-score
GGGAUCGUCCAGAUCUAAUTT against Apobec3	-0.982
GGACAAGAAGCCACUGACATT against Arrb1	2.2 (active)
CCAGGACAAUAACUCUGAGTT against Aatk	-1.28
GGAGAUUCGGACAAAGUGATT against Rhcg	-1.31
GGACAAGUUCUGUUGGUAUTT against Zfp275	0.121
CCCUGCUUCGUGUGCUAUUTT against C130074G19Rik	0.499
GGAAGCAAGUAUCCCGAAUTT against Snhg11	-2.58 (active)
GGAAAGCAAAAAGUUUCAGTT against Fam118b	-1.14
GCAGAGACGUGAUUGAUCGTT against H2bc18	-1.17
GCUAUGUGGGUUGUGCUAUTT against Olfr1361	0.734
GGGAUCCUUAAUAUUUUGATT against Dazap2	1.66
CCAGUGGUCAUUCUUGUCUTT against Olfr1076	0.314
GGUCUUACGCAAAACGGUCTT against Csf1r	2.86 (active)
GCAGUCGAUGUCAAGGUUATT against Plekhf2	0.473
GGGUGCAGUGGAGUCUAUUTT against Smc1a	-1.31
GGAGACGAGAAACAAACCCTT against Diaph2	1.68
GCCGGCCAGAAUAUACAUUTT against Fndc10	0.415
GGCCAGAACUUAAAUUUUCTT against Nbr1	0.658
GAGUGAUGCGCAUUUCGAGTT against Sf3b5	-2.53 (active)
CCAUGUGUAAAGGGAGAAATT against Nxph2	0.893
CCUACCAAAACGACUAUAUTT against Pnma3	-1.29
GGCACUCUCAGCUUUUGACTT against Olfr2	-2.43 (active)

Sequence	z-score
GGCAUUGAAGGAAGUGAUCTT against Psmg3	-2.9 (active)
GCAUAGGGUCAUUUCAAGCTT against Kif23	0.0957
GGGAAAGUCGAGCUUUUUCTT against Ifi44l	0.0658
GGCUUUCAUUCUGCAGCUATT against Olfr1089	-2.13 (active)
GGGAGCUAUUUAUCCUAUUTT against Zc4h2	0.214
GGACGGUGACAAGAACAACTT against Tnnc1	1.72
GCUCAUGUUGCACUGGAAATT against Ulbp1	1.22
GCUAUAUAAUGCUUAUGUGTT against Tpr	-0.501
CCUAUUGAUUGUAUAUCCATT against Emc2	-0.429
GAAGUCCUGGGACUUUAUGTT against Nudt14	0.208
GGUGCAUUAUCUUGGUUCGTT against Hmga2	-2.46 (active)
GGGAGUUAUAUAAAUGCAUTT against Taf7l	-1.13
GCAGCUGUCCGUAUAUCUUTT against Uxt	0.377
GGAGAUGAGCUGUAUGUGATT against Nudt19	0.862
CCUAAAGUCUCUGAAUCAGTT against Fyb	0.45
GGUACUGGACCAAAUUGCUTT against Ppp1r15b	2.26 (active)
GGAGAUUCUGUAGGUUAUUTT against Lrat	0.0632
GGAUGUUAAAGCCAUAUACTT against Msh6	-0.788
GCAAGUGACGGUUUAUCUGTT against Las1l	-1.68
GGAUCUUAAGAAGUUCCAATT against Chchd6	-0.104
GGUCAUUCCCAUUAAACAGTT against Emc8	-2.57 (active)
GGAAACACCAAGAUUCCAGTT against Sprr3	-0.445

Sequence	z-score
GGAUCAACAUGGUCUCCUCTT against Stambpl1	-1.63
GGGUAUAUUUGGAACUACGTT against Ppa1	-1.2
GCUCAUAUACACCAUUUCUTT against Tmem171	-1.12
GGUCUUACCAACAGAACCCTT against Rad51ap1	1
GGACCUAAAGAAUUCAUCGTT against Unc79	0.109
GGACAUAUUUCCAACAUGUTT against Mob3b	-1.34
GCCUAUCUUGUCACCACUGTT against Tagln2	-0.276
CCACUACAAUGUAGCGACGTT against C1qtnf9	-2.24 (active)
GGCCCAAACACGUGUAAAATT against Kdm5b	0.322
CCAUUAUGGGAGGAAGAUUTT against Clvs2	0.969
GGAUGAUCGGCACUAUAACTT against Otulin	1.81
GCCAGGAGUCCUUUAGGAATT against Tmem159	-0.184
GGAAUUCAGUGAAUGUCAUTT against Gapvd1	-2.28 (active)
GGGCAAGGUGUAUUGUCAATT against D830050J10Rik	-0.00921
CCACAUCAAGUCUAUCAUCTT against Ryr1	-1.19
GGAGAAGCUCAUCUCUCUGTT against Rfx2	-1.35
CCUAGAGAUUGGUAUGUACTT against Tmem132e	-2.1 (active)
GGCUCUGAGACACAUCUACTT against Cpt1b	-0.562
GGUGUCACGACAAACAUUCTT against Fam83h	-1.6
GGUAUGUAACGGUAUUUAATT against Gja1	2.66 (active)
GGGCAAUCGACUGAGAAUUTT against Lingo4	-0.0246
GGGAGAGAGAAAAAGAAAATT against Park7	0.94

Sequence	z-score
CCAUGUACCAGAUUAAGUATT against Krt8	1.16
CCUUAGCUGUCCUUGUGGUTT against Defb28	-1.36
GGCAACCAGUCUCAUCAAUTT against Scgb1b27	-0.927
GGAAGAUCUCAGUGAGCAUTT against Gpcpd1	0.69
GGUGAUACCUCUGUCCUGGTT against Exosc5	-1.17
GGUUACCUAGAAGUGGACUTT against Igsf6	0.201
GCGCAUGAGUGCAAGGAUUTT against Prdm16	0.265
GGUUUUCACUAUUUCAACUTT against Olfr187	-1.06
GCCGUUCUGCUAUCACAACTT against Scrn2	-0.531
CCCAGCUCUGUUUAAUGAUTT against Klf8	-0.449
GCACUUUGUAUAUCUUUCCTT against Btd	1.51
GCAAGAAGGUUAUUCUAUATT against Atxn3	0.399
GGUUGGAGUUAUAGAUUUUTT against Rufy3	1.42
CCUGGGUUGGAUAAAACUUTT against 6030458C11Rik	-0.0611
GGUUGGUUUGGAGAAGGCATT against Krt35	2.91 (active)
GGAUACAUUAAUUGUUUGGTT against Ppp4r3b	2.55 (active)
GGAGCUUUUUAUGUUUUAGTT against Fam177a	1.93
GGACAAUGCAGUGCUGAAATT against Car2	3.37 (active)
GGUUACUAGAUGUAUUUUGTT against Ppp3cb	-0.785
GCCAAUGCCCUUGUGCAAATT against Olfr344	0.301
GGCCAGUUCUAUGUCAUGATT against Usf2	-2.05 (active)
GUGUGAACAGAGGCAGAAATT against Xlr3a	-2.46 (active)

Sequence	z-score
CCGUCAGUGAAUUCUUGAATT against Birc5	0.342
GGGAGAAGUGCUGUGGAUUTT against Fras1	0.401
GGGCUGAUGAGCAAAGCAUTT against Setd4	-1.01
GGUUUAUGGGACAGUUUUUTT against Plk2	5.58 (active)
GCUUGAUCGAAGAAAGACATT against Tdrd3	0.709
CCUGACAGUAGUUACUAUUTT against Olfr1154	-0.945
GCUAACUUAGAUAUCCAGGTT against Abtb2	0.125
GCUGACCACUUCAAGGUUGTT against Lgals3	0.468
GGCAUGAUUAUUGUGUUUGTT against Abcb11	0.41
CCUCGACAUCUAAUGAAGATT against 4933405O20Rik	-1.58
GGCUGUAAUGAGGACUGAUTT against Ss18l2	3.25 (active)
GGCAUACCUGGAGAAGUGUTT against Prr5l	-2.31 (active)
GGAUCAUUCGGACAAAAGUTT against Pax5	-1.31
GGCAGCAGAGAAGAAAGCCTT against Pld3	-3.16 (active)
GCGGCGCAUGACUGAAAGATT against Chd8	0.86
GGCCUCAGUUGGACUUGAATT against Scn10a	-0.352
GGCAGCUCUGACUUUAUAATT against Klhdc3	-1.63
GCGUGGCUGUCAUGUAUUUTT against Olfr231	0.247
GCUUUUAGAAUAAAGCUGATT against Fgl2	0.75
GGAUUAAACCUUUUAACCGTT against Emilin3	-0.251

From PubChem BioAssay AID1508600 (Functional Genomics Laboratory (NCATS/FGL), 2020)
